Test results: PubChem BioAssay AID892 (National Center for Advancing Translational Sciences (NCATS), 2007)
The whole screen tested about 75,000 compounds, of which about 20 (0.03%) were called active. Not all results are given here. Unmarked numbers belong to inactive results. The call rests on the fitted dose curve; in most records, active means well fitted inhibition curve with a large enough effect; inconclusive means small, poorly fitted or top-dose-only effect; inactive means no such curve, though single readings can be large or run the other way.

biological target: Breast cancer type 1 susceptibility protein (Homo sapiens) (UniProt P38398); assay: qHTS Assay for Inhibitors of BRCT-Phosphoprotein Interaction (Red Fluorophore); conditions: BRCT-phosphopeptide binding, red fluorescence polarization; series mostly up to 76.9 µM; activity change, negative = inhibition: at the top concentration
Method: NIH Molecular Libraries Screening Centers Network [MLSCN]
NIH Chemical Genomics Center [NCGC]
PI Name: Natarajan, Amarnath; University of Texas
A complex of BRCT (C-terminal portion of BRCA1, MW ~35 kDa, His-tagged) and fluorescently labeled pBACH1 phosphorylated 10 aa peptide fragment of BACH1, a helicase implicated in DNA repair, is incubated with library members. Inhibitors of BRCT-pBACH1 binding are detected by a decrease in the fluorescence polarization (FP) of the fluorophore. In order to minimize the effect of fluorescence artifacts and to increase the overall robustness of the screen, the compound library members were incubated in separate reactions with rhodamine-labeled probe-protein complexes. Protein and labeled probes were supplied by Dr. Amarnath Natarajan, Department of Pharmacology and Toxicology, University of Texas Medical Branch Galveston, TX.
Assay Buffer: 16mM Na2HPO4, 4 mM NaH2PO4, 150 mM NaCl, 1 mM EDTA, 1 mM DTT, 0.02% NaN3, and 0.01% Tween 20 at pH 7.3.
Assay Controls: 100 nM TAMRA labeled decapeptide dispensed into columns 3 and 4 to generate negative control (full inhibition of
binding, -100 % activity). 100 nM labeled decapeptide/100 nM protein in columns 1, 2, 5 - 48. Titration of unlabeled decapeptide control (from 10 mM, then 1:2 dilution in duplicate) pin-transferred to column 2, rows 1 to 16. Column 1 is neutral.
Three uL of reagents were dispensed to 1536-well Greiner black solid-bottom plates. Compounds and controls (23 nL) were transferred via Kalypsys PinTool. The plates were incubated for 12 min at room temperature, and then read on ViewLux (Perkin-Elmer) High-throughput CCD imager using BODIPY for the rhodamine-labeled decapeptide probe polarization filter sets. During dispense, reagent bottles were kept submerged into 4 deg C water bath and all liquid lines were covered with aluminum foil to minimize probe and protein degradation. All screening operations were performed on a Kalypsys robotic system (Kalypsys, Inc., San Diego, CA) containing one RX-130 and two RX-90 anthropomorphic robotic arms. The timing and order of assay plates passing through the screening system were adjusted such that each compound library plate was assayed against the fluorescein- and rhodamine-labeled assay systems at immediately adjacent time points.
On the % scale 0 is the no-effect control and ±100 the full control effect.

Breast cancer type 1 susceptibility protein (Homo sapiens), sequence (P38398 whole entry, looked up): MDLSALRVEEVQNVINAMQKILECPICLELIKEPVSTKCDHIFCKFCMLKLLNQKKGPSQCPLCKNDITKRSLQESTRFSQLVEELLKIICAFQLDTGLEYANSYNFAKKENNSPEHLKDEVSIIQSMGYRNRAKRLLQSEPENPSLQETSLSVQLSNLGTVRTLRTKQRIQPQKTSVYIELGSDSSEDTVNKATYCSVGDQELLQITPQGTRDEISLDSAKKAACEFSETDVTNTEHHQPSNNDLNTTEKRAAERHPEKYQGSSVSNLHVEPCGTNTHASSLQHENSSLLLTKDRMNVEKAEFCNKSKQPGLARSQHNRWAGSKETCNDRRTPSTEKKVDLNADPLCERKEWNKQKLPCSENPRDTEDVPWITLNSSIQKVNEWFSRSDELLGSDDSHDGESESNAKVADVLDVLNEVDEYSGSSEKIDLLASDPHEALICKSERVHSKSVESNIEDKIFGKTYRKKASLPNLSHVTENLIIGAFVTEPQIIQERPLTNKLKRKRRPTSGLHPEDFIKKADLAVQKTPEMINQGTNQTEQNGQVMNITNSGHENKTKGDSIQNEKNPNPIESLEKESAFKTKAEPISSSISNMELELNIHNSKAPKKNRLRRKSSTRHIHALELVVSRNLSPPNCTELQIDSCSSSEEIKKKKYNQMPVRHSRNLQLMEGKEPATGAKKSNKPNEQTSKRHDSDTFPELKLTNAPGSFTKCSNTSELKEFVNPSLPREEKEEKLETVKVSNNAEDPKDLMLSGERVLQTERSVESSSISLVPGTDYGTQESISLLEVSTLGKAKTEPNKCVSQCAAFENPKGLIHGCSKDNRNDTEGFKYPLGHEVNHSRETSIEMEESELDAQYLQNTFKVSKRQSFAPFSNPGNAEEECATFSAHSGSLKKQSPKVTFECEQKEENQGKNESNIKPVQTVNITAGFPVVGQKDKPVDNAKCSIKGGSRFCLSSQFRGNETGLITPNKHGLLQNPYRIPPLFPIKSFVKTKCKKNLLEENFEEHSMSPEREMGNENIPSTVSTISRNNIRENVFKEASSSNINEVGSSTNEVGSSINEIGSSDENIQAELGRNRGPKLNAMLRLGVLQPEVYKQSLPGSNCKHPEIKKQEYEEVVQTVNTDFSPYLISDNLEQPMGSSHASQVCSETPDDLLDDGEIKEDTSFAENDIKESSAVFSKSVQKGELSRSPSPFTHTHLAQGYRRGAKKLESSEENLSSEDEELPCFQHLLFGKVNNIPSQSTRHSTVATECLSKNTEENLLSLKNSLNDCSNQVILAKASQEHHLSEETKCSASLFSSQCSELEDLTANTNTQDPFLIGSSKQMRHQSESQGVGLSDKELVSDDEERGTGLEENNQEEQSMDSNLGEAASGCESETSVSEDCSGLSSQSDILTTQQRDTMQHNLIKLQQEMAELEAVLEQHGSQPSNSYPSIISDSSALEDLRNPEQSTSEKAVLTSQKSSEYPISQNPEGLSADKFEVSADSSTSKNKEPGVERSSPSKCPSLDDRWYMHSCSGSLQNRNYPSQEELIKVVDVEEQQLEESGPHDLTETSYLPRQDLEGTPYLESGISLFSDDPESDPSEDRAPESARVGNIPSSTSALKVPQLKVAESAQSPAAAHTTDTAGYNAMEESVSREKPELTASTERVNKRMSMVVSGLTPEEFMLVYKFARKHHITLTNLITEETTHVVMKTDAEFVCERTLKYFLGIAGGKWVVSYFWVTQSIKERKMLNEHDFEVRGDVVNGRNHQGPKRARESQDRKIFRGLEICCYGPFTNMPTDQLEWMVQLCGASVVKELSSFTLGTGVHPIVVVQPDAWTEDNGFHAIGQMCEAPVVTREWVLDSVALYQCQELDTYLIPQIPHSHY

Row | SMILES | activity change, negative = inhibition
1 | COC(=O)c1c(-c2ccc(C)cc2)csc1N | -0.205%
2 | O=C(OC(C(=O)NC1CCCC1)c1ccc(F)cc1)c1ccno1 (stereo not drawn) | 1.14%
3 | CCOc1ccccc1NC(=O)CCc1ccc(C)o1 | 0.664%
4 | Cc1c(C(=O)OCC(=O)N(CCC#N)c2ccccc2)oc2c1ccc1ccccc12 | -1.38%
5 | O=C1c2cccnc2C(Nc2ccc(S(=O)(=O)N3CCCCCC3)cc2)N1Cc1ccccc1 (stereo not drawn) | -1.92%
6 | Cc1cc(C)n(C(=O)c2ccc(S(=O)(=O)N3CCCC3)cc2)n1 | 0.192%
7 | Cn1c(SCc2nc3ccccc3s2)nnc1-c1ccc2c(c1)OCO2 | 1.04%
8 | COC(=O)[C@@H]1C[C@@]2(O)[C@H](O)[C@H](O)[C@H](O)C[C@H]2N1Cc1ccc(C(C)(C)C)cc1 | 0.112%
9 | CC1=C(C(=O)OCc2ccccc2)C(c2ccco2)n2ncnc2N1 (stereo not drawn) | 0.427%
10 | CCOC(=O)N1CCC(NC(=O)C(C)n2c3ccccc3c3cnn(C)c(=O)c32)CC1 (stereo not drawn) | -0.528%
11 | C=CCNc1nnc(C)c2ccccc12 | -0.8%
12 | COc1cccc(N(CC(=O)Nc2cccc(F)c2)S(C)(=O)=O)c1 | 1.38%
13 | Cc1cnc(CNc2ncncc2-c2ccccc2Cl)cn1 | -0.849%
14 | O=C(Cn1nc(C(F)(F)F)c2c1CCC2)NCc1ccc(F)cc1 | 2.4%
15 | O=C1CC(N2CCN(C(c3ccccc3)c3ccccc3)CC2)C(=O)N1 (stereo not drawn) | 0.264%
16 | CCOC(=O)c1cccc(NC(=O)CCc2c(C)nc3ncnn3c2C)c1 | -1.78%
17 | C/C(=C\c1ccco1)C1Nc2cccc3cccc(c23)N1 | -2.79%
18 | Brc1ccc(OCCn2ccnc2)cc1 | 1.45%
19 | O=C(Cl)c1ccccc1[N+](=O)[O-] | 0.844%
20 | CO/N=C\[C@@H](C)[C@H](OCc1ccccc1)C(C)C | -2.08% [at 15.4 µM]
21 | Cc1cccc(-c2cc(=O)c3cc(C)ccc3o2)c1 | -3.67%
22 | Cc1cnc(NC(=O)CSc2nnc(-c3ccc(Cl)cc3Cl)n2N)s1 | 1.12%
23 | CCn1nnc(NC(=O)c2cc(Cl)c(OC)c(Cl)c2)n1 | 0.626%
24 | O=C(CSc1nnc2scc(-c3ccc(F)cc3)n12)NCc1ccco1 | -3.16%

Row | SMILES | activity change, negative = inhibition
25 | O=C(CSc1nnc2ccccn12)c1ccccc1 | -0.613%
26 | CN(C)/C=N/c1cc(=O)n(C)c(=O)n1CC1CC1 | 0.302%
27 | CCn1c(CSc2nncn2-c2ccc(OC)cc2)nc2cc(S(=O)(=O)N(C)C)ccc21 | -0.0262%
28 | Cc1ccc(C(=O)Nc2nnc(-c3ccncc3)s2)o1 | -0.503%
29 | CCCN(CCC)C(=O)C1c2ccccc2Oc2ccccc21 | -2.75%
30 | O=C(NCCc1ccco1)c1nn(Cc2ccccc2)c(=O)c2ccccc12 | -1.11%
31 | COC(=O)c1c(NC(=O)CSc2nncs2)sc2c1CCCCC2 | -0.0838%
32 | CCOC(=O)N1CCN(C(=O)c2nn(-c3ccc(C)cc3)c(=O)c3c2c2ccccc2n3C)CC1 | 0.678%
33 | CCOC(=O)c1nnn(CC(=O)Nc2cccc(F)c2)c1C(=O)OCC | -0.331%
34 | CCC1=C(OC(=O)N(CC)CC)N2C(=O)OC(=NCC3CC3)[C@]2(C)[C@H]2C1=CC[C@H]1C(=O)N(CC(=O)OC)C(=O)[C@H]12 | -1.92%
35 | COc1ccc(C(=O)NCc2cn3ccccc3n2)cc1 | 0.842%
36 | COc1cccc(-c2cc(NCCc3c[nH]c4ccc(OC)cc34)ncn2)c1 | -0.197%
37 | COCCNC(=O)CSc1nc2c(n1-c1ccccc1)CCCC2 | 0.0626%
38 | COc1ccccc1N=C1SC(C)CN1C(=O)C1CCC1 (stereo not drawn) | 1.07%
39 | Cc1ccc2[nH]c3c(c2c1)CN(C(=O)CN1CCN(c2ccccc2)CC1)CC3 | -1.58%
40 | CC(NC(=O)c1cc(-c2ccccc2)on1)c1ccccc1 (stereo not drawn) | -1.69%
41 | O=S(=O)(c1cccs1)N1CCN(Cc2ccccc2)CC1 | 0.716%
42 | CCCC(=O)Nc1nnc(CC(=O)OCC)s1 | -0.653%
43 | N#CC1=C(SCc2ccccc2)NC(=O)C(C#N)C12CCCC2 (stereo not drawn) | 0.43%
44 | Cc1cc(N(C)C)cc(C)[n+]1[O-] | -0.606%
45 | CC(C)(C)NC(=O)c1cc(NC(=O)c2ccco2)cc(NC(=O)c2ccco2)c1 | 0.733%
46 | Cc1ccc2nc(NC(=O)C3CCN(S(=O)(=O)c4ccc5c(c4)oc(=O)n5C)CC3)sc2c1 | 0.323%
47 | COC(=O)[C@@H]1C[C@@]2(O)[C@H](O)[C@H](O)[C@H](O)C[C@H]2N1Cc1ccc(C)s1 | -0.918%
48 | COC(=O)Nc1nc2ccc(Sc3ccccc3)cc2[nH]1 | inactive
